Assay outcomes deposited in PubChem by several laboratories.
aSyn 5UTR inh – 5' untranslated region of α-synuclein, MLPCN primary screen; 0.82% of 300,000 active; AID 1813; alpha-synuclein 5'UTR reporter, inhibitor activity; inhibition, % (tested at 7.5 µM); in the data active = inhibition above about 60%;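 note: H4 neuroglioblastoma cells stably carrying SNCA 5'UTR luciferase fusion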
Ba/F3 V617F tox – reduce viability of Ba/F3 cells dependent on JAK2V617F. 1.1% of 220,000 active. AID 1446. inhibition, % at 5.6 µM. Ba/F3 EpoR-JAK2V617F viability, ATP luminescence;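 active = inhibition above the campaign mean plus 3 SD over all tested compounds, cut at about 24% in these data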;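 note: cytokine-independent growth of Ba/F3 cells driven by EpoR plus mutant JAK2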
IEC-6 tox – kills IEC-6 intestinal cells in KLF5 counter-screen; IEC-6 cytotoxicity, luminescence viability; AID 1825; inhibition, % at 5 µM; 0.78% of 290,000 active; in the data active = inhibition above about 22%
BaF3 tox – parental Ba/F3 viability inhibition as JAK2V617F counter-screen. CellTiter-Glo ATP luminescence. inhibition, % at 5.6 µM. 1.1% of 220,000 active. AID 1486;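 active = inhibition above a per-campaign cutoff, the mean inhibition of all tested compounds plus 3 SD, cut at about 27% in these data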
APP 5UTR inh – APP translation inhibition. inhibition, % at 2 µM. SH-SY5Y APP 5'UTR-luciferase reporter, luminescence. 0.82% of 190,000 active. AID 1285;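 active = inhibition above a set limit, derived from the sample mean plus 3 SD, cut at about 45% in these data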
KLF5 inh – kruppel-like factor 5 inhibition; 0.23% of 290,000 active; inhibition, % at 5 µM; DLD-1 KLF5 promoter-luciferase reporter, luminescence;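 active = inhibition above a per-plate limit of that plate's mean compound inhibition plus 3 SD, cut at about 60% in these data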;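 note: higher means less KLF5 promoter-driven luciferase light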
BaF3 tox 2 – reduces parental Ba/F3 viability, JAK2V617F counter-screen; shares compounds with Ba/F3 V617F tox; CellTiter-Glo luminescence; cells kept alive by added IL-3; inhibition, % at 5.6 µM; 31% of 580 active; AID 1520;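 active = cell growth inhibition above the hit limit set in the earlier mutant JAK2 cell screen, cut at about 27% in these data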
JAK2V617F conf – Ba/F3 EpoR-JAK2V617F viability loss, confirmation | shares compounds with Ba/F3 V617F tox | CellTiter-Glo luminescence | inhibition, % at 5.6 µM | 66% of 580 active | AID 1521;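 active = mean inhibition above the hit cutoff derived in the earlier primary screen, cut at about 25% in these data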;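 note: higher means lower luminescence from reduced cell ATP and viability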
A number is an active result; i = inactive; nt = not tested or not shown. Compounds with a hit are over-represented: about 2.2% of the library has one in this group of screens.

SMILES	aSyn 5UTR inh	Ba/F3 V617F tox	IEC-6 tox	BaF3 tox	APP 5UTR inh	KLF5 inh	BaF3 tox 2	JAK2V617F conf
C=CCn1c(SCC(=O)c2ccc(O)c(O)c2)nnc1-c1ccccc1OC	i	34	i	i	i	i	i	i
CC(=O)N1CC23C=CC(CC2CC12CCCCCC2)O3 (stereo unspecified)	i	i	i	i	i	i	nt	nt
C[C@H](NC(N)=O)C(=O)N1CCN(S(=O)(=O)c2ccc3ccccc3c2)CC1	i	nt	i	nt	nt	i	nt	nt
COC1(OC)C(/C=C/c2ccc(Cl)cc2)C(C#N)(C#N)C1(OC)OC (stereo unspecified)	i	81	i	i	i	i	i	73
COc1cc(NC(=O)c2ccccn2)cc(OC)c1OC	i	i	i	i	i	i	nt	nt
CCOc1ccccc1N1CCN(Cc2cccc(OC)c2O)CC1	i	40	i	i	i	i	i	i
Oc1ccc(/C=N/Nc2nccnc2Cl)c(O)c1	88	32	i	i	nt	i	71	91
O=C(CCNC(=O)C1CCN(S(=O)(=O)c2ccc(F)cc2)CC1)Nc1ccccc1	i	nt	i	nt	nt	i	nt	nt
CN1CCN(CCCN(Cc2cccs2)C(=S)Nc2ccc(Cl)cc2)CC1	i	34.2	i	i	i	i	27.6	45.5
CCOc1ccc(NCCC#N)cc1	i	44	i	i	i	i	i	i
O=C(Nc1ccccc1OCc1ccccc1)c1ccccc1Br	i	nt	i	nt	nt	i	nt	nt
C=CCN=c1scc(C)n1/N=C/c1ccc(O)c(O)c1	i	61.9	i	i	i	i	36.9	86.0
CCCCn1c(=N)n(CC(O)COc2ccc(C)cc2)c2ccccc21 (stereo unspecified)	i	65	i	i	i	i	i	48
O=C(CCl)N=c1sccn1Cc1ccc(Cl)cc1Cl	i	101	99	i	i	i	i	99
CCn1c2ccccc2c2nnc(SCC(=O)Nc3c(C)n(C)n(-c4ccccc4)c3=O)nc21	i	i	i	i	i	i	nt	nt
CNC(=O)c1nnsc1S(=O)c1ccc(Cl)cc1 (stereo unspecified)	i	44	i	i	86	i	i	70
COc1cccc(C(=O)COc2cccc(NC(=O)c3cccc([N+](=O)[O-])c3)c2)c1	nt	42	i	i	i	i	i	i
Cc1ccc(-n2c(SCC(=O)Nc3ccc(N4CCOCC4)cc3)nc3ccccc3c2=O)cc1	i	i	i	i	i	i	nt	nt
CCOC(=O)c1ccc(NC(=O)c2c(N)n(Cc3ccccc3)c(=O)[nH]c2=O)cc1	i	nt	nt	nt	nt	nt	nt	nt
CCNC(=O)N1c2ccc(OCC)cc2C(C)=CC1(C)C	i	i	i	i	i	i	nt	nt
N#C/C(=C\c1ccc(O)c(O)c1)S(=O)(=O)c1ccccc1	i	24.2	i	i	i	i	i	i
CCOC(=O)NN1C(=O)c2ccccc2NC1c1ccc(OC)cc1OC (stereo unspecified)	i	i	i	i	i	i	nt	nt
CC(C)N1CCc2c(sc(N)c2C#N)C1	i	nt	nt	nt	nt	nt	nt	nt
COc1ccc(C2C(=O)c3ccccc3C2=O)c(OC)c1	i	i	i	i	i	i	nt	nt
CC(C)(C)n1nc(-c2ccc(F)cc2)c2c(N)ncnc21	71	i	i	i	i	i	nt	nt
SMILES	aSyn 5UTR inh	Ba/F3 V617F tox	IEC-6 tox	BaF3 tox	APP 5UTR inh	KLF5 inh	BaF3 tox 2	JAK2V617F conf
CCOc1ccc(NC2=NC(C)(C)N=C(N)N2)cc1	i	41	i	i	i	i	83	93
COc1cc(Br)c(C2C(C#N)=C(N)Oc3n[nH]c(-c4cccnc4)c32)cc1OC (stereo unspecified)	i	i	i	i	i	i	nt	nt
Cc1cc(C(F)(F)F)n(-c2ccc(N)cc2)n1	i	i	i	i	i	i	nt	nt
Cc1ccc(OCCn2cnc3c(N)ncnc32)cc1	i	93	i	i	i	i	82	28
COc1ccc(-c2cc(C(=O)Nc3ccc(C(N)=O)cc3)c3ccccc3n2)cc1	i	nt	i	nt	nt	i	nt	nt
O=C(Cc1ccccc1)NCC(=O)N1CCC1	i	nt	i	nt	nt	i	nt	nt
CC(Oc1ccccc1Cl)C(=O)N(Cc1cccs1)C1CCS(=O)(=O)C1 (stereo unspecified)	i	nt	i	nt	nt	i	nt	nt
CCOC(=O)C1=C(C)N(CCCC(=O)O)C(=O)NC1c1ccc(Br)cc1 (stereo unspecified)	i	nt	nt	nt	nt	nt	nt	nt
CCOc1cc(C(=O)N=c2sccn2C)ccc1OC(F)F	i	nt	i	nt	nt	i	nt	nt
CCCCCCCc1ccc(-c2ccc(O)cc2)nc1	i	i	i	i	i	i	nt	nt
CC1Oc2ccccc2N(CC(=O)Nc2ccc(F)cc2)C1=O (stereo unspecified)	i	nt	i	nt	nt	i	nt	nt
OCc1nc2ccccc2n1Cc1c(F)cccc1Cl	i	i	i	i	nt	i	nt	nt
Cn1c(=N)n(CC(O)c2cccc3ccccc23)c2ccccc21 (stereo unspecified)	i	41	i	i	i	i	i	28
COc1ccccc1N1CCN(CCOc2c(OC)cccc2OC)CC1	i	26	i	i	i	i	i	i
CC(C)c1cc(C(=O)N2CCCC(CCC(=O)N3CCN(c4ccccn4)CC3)C2)no1 (stereo unspecified)	i	32.1	i	i	nt	i	i	i
Cc1cccc(Nc2nc(NCc3ccco3)c3ccccc3n2)c1	i	33	i	i	i	i	49	52
OC(CNCCc1ccc(Cl)cc1)COc1ccc2ccccc2c1 (stereo unspecified)	nt	i	i	i	i	i	nt	nt
O=C(COC(=O)c1ccncc1)Nc1cc(Cl)ccc1Cl	i	45	i	i	i	i	i	i
CCOc1ccc2oc(C(=O)N3CCN(c4ccccc4OCC)CC3)c(C)c2c1	i	nt	nt	nt	nt	nt	nt	nt
OCCCNc1cc(-c2ccnc(Nc3cccc(Cl)c3)n2)ccn1	110	nt	nt	nt	nt	nt	nt	nt
CCOc1ccc2nc(SCC(=O)NC(=O)C(C)C)sc2c1	i	51	i	i	i	i	i	i
CN(C)S(=O)(=O)c1ccc(C(=O)NCCC(=O)N2CCCC2)cc1	i	nt	i	nt	nt	i	nt	nt
c1ccc(-c2nnc(-c3ccccn3)nn2)nc1	i	nt	nt	nt	nt	nt	nt	nt
COc1ccc(-c2nnc(SCC(=O)Nc3ncc(C)s3)n2-c2ccccc2)cc1OC	i	86	i	i	i	i	i	i
Cc1ccc2c(N)c(C)ccc2c1	i	i	i	i	i	i	nt	nt
Oc1ccc(N=Nc2ccc(Br)cc2)c(O)c1	i	i	28.8	i	nt	i	nt	nt
COc1cc(C(=O)Nc2nc3ccccc3[nH]2)cc(OC)c1OC	i	i	i	i	i	i	nt	nt
Cc1csc(NC(=O)c2cc3c(C)nn(Cc4ccccc4Cl)c3s2)n1	i	36	i	i	i	i	i	27
COC(=O)c1cccc(Cn2nnc3ccccc3c2=O)c1	i	i	i	i	i	i	nt	nt
